Shown are actives, neighbours in structure and some others; about 1% of the full set was active somewhere.
APE1 inh = APE1 (human) endonuclease inhibition. P27695. recombinant APE1, TAMRA/BHQ-2 abasic DNA cleavage fluorescence. Potency, µM (highest dose often 65.8 µM), for the others: top-dose activity change, negative = inhibition, most hits filed as inhibitors. hit rate 0.35% among 350,000. AID 2517;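 note: plate controls were vehicle for no effect and reference inhibitor for full effect; nearly all actives have a fitted effect of over 55% in size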
Target sequence (P27695 whole entry, looked up): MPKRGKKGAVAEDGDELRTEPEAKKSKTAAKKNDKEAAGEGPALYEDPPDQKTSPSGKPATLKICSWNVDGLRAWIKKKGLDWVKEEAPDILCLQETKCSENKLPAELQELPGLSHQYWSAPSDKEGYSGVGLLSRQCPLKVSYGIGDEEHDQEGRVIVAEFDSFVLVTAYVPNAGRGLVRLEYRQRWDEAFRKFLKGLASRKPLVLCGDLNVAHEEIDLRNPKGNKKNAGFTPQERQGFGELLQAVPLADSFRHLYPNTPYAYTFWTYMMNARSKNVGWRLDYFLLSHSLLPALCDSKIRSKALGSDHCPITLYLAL
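Kinetic fluorescence read (525 ex/598 em nm, three reads 60 s apart) of AP-site incision; signal = third minus first read. Enzyme 0.75 nM, dual-labelled THF duplex 50 nM, compound preincubation 15 min RT.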
RECQ1 inh = inhibitors of human RECQ1 DNA helicase; P46063; RECQ1 DNA unwinding, red fluorescence kinetic read; AID 2549; Potency, µM (titrated, usually from 57.3 µM), inactives show at the highest dose activity, negative = inhibition, actives largely listed as inhibitors; hit rate 0.54% among 240,000;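 note: plate controls were vehicle for no effect and no enzyme for full effect; nearly all actives have a fitted effect of over 30% in size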
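50 nM RECQ1T1 preincubated 15 min with compound in Tris pH 8.0 buffer with MgCl2, DTT, Tween-20 and 2.5 ug/ml poly(dI-dC); started with 200 nM TAMRA/BHQ-2 forked duplex and 2 mM ATP. Unwinding read as fluorescence (525/598 nm), two reads 2 h apart.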
WRN helicase inh = inhibitors of human WRN helicase; WRN helicase unwinding, fluorescent forked duplex, kinetic; Q14191; Potency, µM (titrated, usually from 114 µM), for the others: top-dose activity change, negative = inhibition, most hits filed as inhibitors; hit rate 0.46% among 360,000; note: nearly all actives have a fitted effect of over 55% in size
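Enzyme (20 nM final) and test compound sit together 15 min at room temperature before substrate addition. Substrate is a single-forked duplex oligonucleotide (100 nM) labelled with fluorophore and quencher, with 2 mM ATP; helicase unwinding raises red fluorescence, read kinetically.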
FEN1 inhibitor = human FEN1 inhibition; P39748; Recombinant FEN1 flap cleavage, fluorescence, 15 min; Potency, µM (doses to about 114 µM), inactives show top-dose activity change, negative = inhibition, actives largely listed as inhibitors; hit rate 0.35% among 390,000; AID 588795; note: nearly all actives have a fitted effect of over 65% in size
Target sequence (P39748 whole entry, looked up): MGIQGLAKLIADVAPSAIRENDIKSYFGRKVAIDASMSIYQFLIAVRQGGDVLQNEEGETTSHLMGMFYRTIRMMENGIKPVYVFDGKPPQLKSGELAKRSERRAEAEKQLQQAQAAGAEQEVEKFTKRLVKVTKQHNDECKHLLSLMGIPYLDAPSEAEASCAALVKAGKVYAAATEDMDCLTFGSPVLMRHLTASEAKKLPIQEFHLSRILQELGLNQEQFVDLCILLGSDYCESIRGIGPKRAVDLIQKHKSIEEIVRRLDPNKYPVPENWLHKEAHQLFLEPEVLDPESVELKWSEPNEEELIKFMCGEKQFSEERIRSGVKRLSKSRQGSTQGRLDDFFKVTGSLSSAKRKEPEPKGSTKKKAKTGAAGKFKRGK
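FEN1 at 10 nM preincubated with compounds 15 min at room temperature, then flap DNA substrate added at 50 nM final. Signal read at 0 and 15 min; concentration-response fitted with four-parameter Hill equation.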
L3MBTL1 block = inhibitors of human L3MBTL1; Q9Y468; AlphaScreen L3MBTL1–H3K9me1 peptide binding; hit rate 0.66% among 230,000; AID 485360; Potency, µM (doses to about 57.1 µM), for the others: at the top dose activity, negative = inhibition, actives largely listed as inhibitors; note: nearly all actives have a fitted effect of over 60% in size
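AlphaScreen proximity signal between nickel-chelate acceptor and streptavidin donor beads (final 10 ug/mL) reports binding of 50 nM L3MBTL1 to 75 nM biotin-H3 K9me1 peptide; complex incubated with compounds 30 min at room temperature; cefsulodin titration as control.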
BLM helicase inh = blocks DNA unwinding by human BLM helicase; recombinant BLM DNA unwinding, fluorescence dequenching; AID 2528; hit rate 0.2% among 350,000; Potency, µM (titrated, usually from 56.1 µM), without a hit: at the highest dose activity change, negative = inhibition, hits mostly inhibitors;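 note: plate controls were vehicle for no effect and no enzyme for full effect; nearly all actives have a fitted effect of over 35% in size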
* = called active by the depositor; i = inactive; ? = inconclusive; . = no result shown; [ ] = remark or other dose. Calls come from the whole dose curve; as a rule, active = well fitted curve in the direction sought with a large enough effect; inconclusive = small, poorly fitted or top-dose-only effect, or another doubt; inactive = no such curve, though single readings can be large; an effect the other way counts as inactive or inconclusive. Unless noted, % is set by controls: 0 for no effect and ±100 for the full control effect; potency is the fitted concentration of half-maximal effect.

SMILES	APE1 inh	RECQ1 inh	WRN helicase inh	FEN1 inhibitor	L3MBTL1 block	BLM helicase inh
Cc1ccc(C2(C)NC(=O)N(CC(=O)Nc3ccccc3N3CCCCC3)C2=O)cc1 (stereo not given)	-14%	.	-10%	-18%	-4%	.
CCOc1ccc(NC(=O)c2ccc3nc(C(C)C)oc3c2)cc1	.	.	.	20%	.	0%
Cc1ccc(S(=O)(=O)N2[C@@H](c3ccc(C(C)(C)C)cc3)C(C(=O)O)=CC[C@H]2c2ccc(C(C)C)cc2)cc1	-39%	.	56µM*	?	-13%	.
COc1cnc(-c2ccccn2)nc1NC(C)C	-2%	2%	5%	-4%	1µM*	1%
CCCCCCCCCCCCCCCC[n+]1ccc(C)c2ccccc21	.	.	.	79µM*	.	.
Cc1ccnc2c(Cl)ccc(Cl)c12	.	.	.	34%	.	.
O=[N+]([O-])c1ccc(-c2cc(-c3ccc(Cl)cc3)n[nH]2)cc1	-1%	i	100µM*	-3%	-1%	-18%
O=C(Cn1nnc(-c2ccccc2)n1)N/N=C/c1cc([N+](=O)[O-])ccc1O	1%	-10%	-6%	1%	?	-7%
COc1cc2c(NC3CCN(C(C)C)CC3)nc(N3CCCN(C)CC3)nc2cc1OCCCN1CCCC1	.	.	.	22µM*	.	.
COc1ccc(C2=Nn3c(nnc3-c3ccccc3C(F)(F)F)SC2)cc1OCC1CC1	0%	.	.	.	.	.
COc1cc(OC)c2c(O)c3c(c(-c4c5c(c(O)c6c(OC)cc(OC)cc46)CO[C@@H](C)[C@H]5O)c2c1)[C@H](O)[C@H](C)OC3	?	25µM*	50µM*	?	?	?
O=C(Nc1ccccc1F)c1ccc(O)c2ncccc12	-8%	.	.	.	28µM*	.
CN1CCN(C(c2ccccn2)c2cc(Cl)c3cccnc3c2O)CC1 (stereo not given)	0%	-3%	-6%	1%	14µM*	-6%
CC1(C)OC(=O)C2(Cc3cc([N+](=O)[O-])ccc3N3CCCCCC32)C(=O)O1 (stereo not given)	.	.	.	-14%	.	.
O=C(CSc1nc(-c2ccc(F)cc2)[nH]c1-c1ccc(F)cc1)Nc1ccc2c(c1)OCO2	.	.	.	-17%	.	-3%
Cc1cc(/C=C\c2ccc3cc(N(C)C)ccc3[n+]2C)c(C)n1-c1ccccc1	-28%	-1%[25.9 µM]	?	-34%	32µM*	?
COc1ccccc1NC(=O)C(=N\O)/C(C)=N/O	22µM*	-6%	-36%	-13%	1%	-3%
CN(C)c1ccc(/C=C/c2ccnc3c(Cl)ccc(Cl)c23)cc1	.	.	.	2%	.	.
COc1ccc(O)c(/C=N/NC(=S)Nc2cccc(S(=O)(=O)N(C)C)c2)c1	24%	i	-22%	-24%	10µM*	-18%
Cc1oc2cc(O)ccc2c(=O)c1Oc1ccccc1	-2%	i	71µM*	0%	3%	2%
CCOc1ccc(/C=C2\SC(=S)N(NS(=O)(=O)c3ccc(C)cc3)C2=O)cc1OC	-7%	0%	-18%	-2%	-23%	2%
CCOc1cc(/C=C2\SC(=S)N(NS(=O)(=O)c3ccccc3)C2=O)ccc1O	16%	.	56µM*	-24%	.	-5%
O=C1C=CC(=O)N1CCCCCCN1C(=O)C=CC1=O	-6%	?	20µM*	-16%	-6%	-3%
O=C(CSc1ccc([N+](=O)[O-])cn1)Nc1ccc2[nH]c(=O)[nH]c2c1	7%	.	5%	-9%	.	-9%
N#Cc1c(-c2ccc3c(c2)OCO3)no[n+]1[O-]	7%	.	.	.	.	.
SMILES	APE1 inh	RECQ1 inh	WRN helicase inh	FEN1 inhibitor	L3MBTL1 block	BLM helicase inh
COc1cc2c(cc1OC)-c1cc3ccc(OC)c(OC)c3c[n+]1CC2	-14%	29%	7%[11.6 µM]	?	-13%	134%
O=C(O)C(S)[C@@H](S)C(=O)O (stereo not given in full)	14µM*	i	.	.	.	4%
Cc1ccc(NC(=O)c2ccc([N+](=O)[O-])o2)c(C)c1	-4%	i	3%	5%	-1%	-6%
O=C(Cn1cnc([N+](=O)[O-])n1)N/N=C/c1cc(Cl)ccc1O	1%	-7%	-31%[57.1 µM]	8%	18µM*	0%
CNC(=O)C12N=CNN=C1N(C)C(=O)N2C (stereo not given)	?	-8%	-25%	1%	.	-7%
O=C1OCC2OC(O)C(O)C(O)C2OC(=O)c2cc(O)c(O)c(O)c2-c2c(O)c(O)c3oc(=O)c4c(c(O)c(O)c5oc(=O)c2c3c54)-c2c1cc(O)c(O)c2O (stereo not given)	0.035µM*	0.4µM*	.	.	.	0.71µM*
O=C(N/N=C/c1ccc(Sc2ccccn2)o1)c1cc2ccccc2cc1O	-3%	-23%	?	50µM*	?	?
C[N+](C)(C)CC(=O)N/N=C/c1c2ccccc2cc2ccccc12	?	.	11%[11.6 µM]	50µM*	.	91%
O=C(N=C1SCC(=O)N1c1ccccc1)c1ccco1	6%	i	-5%	6%	.	-2%
O=C1C=CC(=O)N1c1ccc2c(c1)C(NC(=O)C(F)(F)F)c1ccccc1-2 (stereo not given)	.	.	56µM*	0%	.	.
Cc1cccc(NS(=O)(=O)c2c(C)nc3sccn3c2=O)c1C	.	.	.	5%	.	1%
CC(=O)Nc1ccc2cc3ccc(NC(C)=O)cc3nc2c1	5%	-11%	8%	?	14%	3%
O=S(=O)(O)c1ccc(N=Nc2ccccc2)cc1	-9%	i	-10%	13%	-6%	-2%
FC(F)(F)C1=Nc2cccc3cccc(c23)N1	-5%	.	?	50µM*	2.5µM*	.
O=C(O)c1ccc2c(=O)n3cc(C(=O)c4ccccc4O)cc(Cl)c3nc2c1	-6%	13%	-35%	35µM*	.	-4%
COc1ccc2c3c(cccc13)C(=O)N(O)C2=O	2%	1%	-14%	0.35µM*	-3%	1%

Screening data as filed in PubChem.
